In PubChem BioAssay (EPA / NIEHS):
“And” between values parts separate entries of the source, which are not always exact repeats. Equal entries are not always repeated. Records with an inconclusive call do not appear. The source made the active and inactive calls. How the source made its calls: active means hit-call score of the fitted dose curve at least 0.9, where 1 is the maximum; inconclusive means response in the unintended direction; inactive means score below 0.9. Peptide text beside a SMILES is read from it.

Legend:
[1] = biological target: Cellular tumor antigen p53 (Homo sapiens) (UniProt P04637); assay: TOX21_p53_BLA_p3_ratio: Tox21 HCT-116 p53 Agonism Beta-lactamase Assay, Ratio, Phase 3 (AID 2283596)
Cellular tumor antigen p53 (Homo sapiens), sequence (P04637 whole entry, looked up): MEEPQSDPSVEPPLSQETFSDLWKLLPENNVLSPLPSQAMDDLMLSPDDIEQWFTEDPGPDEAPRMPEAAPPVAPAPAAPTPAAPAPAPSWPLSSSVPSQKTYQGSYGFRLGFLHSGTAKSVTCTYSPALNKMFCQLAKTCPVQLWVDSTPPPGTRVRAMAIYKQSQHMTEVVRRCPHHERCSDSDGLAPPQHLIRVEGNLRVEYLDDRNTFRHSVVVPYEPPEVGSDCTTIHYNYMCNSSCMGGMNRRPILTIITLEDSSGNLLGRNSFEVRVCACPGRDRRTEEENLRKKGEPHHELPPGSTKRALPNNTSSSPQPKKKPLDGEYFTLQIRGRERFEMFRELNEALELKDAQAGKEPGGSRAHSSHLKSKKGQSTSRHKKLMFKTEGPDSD
How it was run: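 Cells were seeded at 4000/well, rested 5 h at 37C, then dosed with DMSO compound solutions (217-fold dilution) for 16 h. CCF4-AM substrate was loaded for 2 h at room temperature, and the 460/530 nm emission ratio was fitted for gain of signal versus DMSO.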

[2] = TOX21_p53_BLA_p4_viability: Viability Assessment in the Tox21 HCT-116 p53 Agonism Beta-lactamase Assay, Phase 4 (AID 2283597);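 further: hits lower the luminescence signal meaning cytotoxicity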
How it was run: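 Cytotoxicity as reduced cellular ATP (CellTiter-Glo luminescence, 30 min room temperature), measured in the same wells following the CCF4 FRET p53 reading. Human HCT-116 cells received compounds in DMSO (217-fold dilution) for 16 h.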

[3] = biological target: Cellular tumor antigen p53 (Homo sapiens) (UniProt P04637); assay: TOX21_p53_BLA_p5_ratio: Tox21 HCT-116 p53 Agonism Beta-lactamase Assay, Ratio, Phase 5 (AID 2283599)
How it was run: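 Beta-lactamase reporter ratio (blue 460 nm over green 530 nm, 405 nm excitation) after 2 h CCF4-AM loading, in HCT-116 cells exposed 16 h at 37 C to compounds pinned at 217-fold dilution. Increases relative to DMSO baseline scored.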

[4] = biological target: Cellular tumor antigen p53 (Homo sapiens) (UniProt P04637); assay: TOX21_p53_BLA_p4_ratio: Tox21 HCT-116 p53 Agonism Beta-lactamase Assay, Ratio, Phase 4 (AID 2283601)
How it was run: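 Signal is the blue/green (460nm/530nm) ratio of cleaved versus uncleaved CCF4-AM substrate, read after 2 h substrate loading. Cells were HCT116 carrying the p53-responsive beta-lactamase reporter, dosed 16 h at 37C, 5% CO2; CellTiter-Glo measured in parallel.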

[5] = TOX21_p53_BLA_p5_viability: Viability Assessment in the Tox21 HCT-116 p53 Agonism Beta-lactamase Assay, Phase 5 (AID 2283600)
How it was run: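 Viability came from CellTiter-Glo ATP luminescence, read after 30 min at room temperature. Before this, HCT-116 p53-bla cells (4000/well) had 16 hours of compound exposure at 37C, with DMSO stocks diluted 217-fold on transfer.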

## O=C(O)/C=C/c1ccccc1
[1]
  outcome: inactive
[2]
  outcome: inactive
[3]
  outcome: inactive
[4]
  outcome: inactive

## CCCCCC[C@@H](O)C/C=C\CCCCCCCC(=O)OCC(O)CO (some centres undefined)
[1]
  outcome: inactive
[2]
  outcome: inactive
[4]
  outcome: inactive

## O=C(O)C1CCC(C(=O)O)CC1 (centres undefined)
[1]
  outcome: inactive
[2]
  AC50: 82.4 µM (active)
[3]
  outcome: inactive
[4]
  AC50: 85.8 µM (active)

## O=C(Cl)c1c(Cl)c(Cl)c(C(=O)Cl)c(Cl)c1Cl
[1]
  outcome: inactive
[2]
  outcome: inactive
[3]
  outcome: inactive
[5]
  outcome: inactive
[4]
  outcome: inactive

## CCCCCCCCCCCCc1ccc(O)cc1
[1]
  AC50: 49.9 µM (active)
[2]
  AC50: 16.3 µM (active)
[3]
  AC50: 52.1 µM (active)
[5]
  AC50: 24 µM (active)
[4]
  AC50: 28.3 µM (active)

## Oc1ccccc1Cc1ccccc1O
[1]
  outcome: inactive
[2]
  outcome: inactive
[4]
  outcome: inactive

## CC=C(C)C=CC=C(C)C
[1]
  outcome: inactive
[2]
  outcome: inactive
[3]
  outcome: inactive
[4]
  outcome: inactive

## O=C(Oc1ccccc1)c1ccccc1C(=O)Oc1ccccc1
[1]
  outcome: inactive
[2]
  outcome: inactive
[3]
  outcome: inactive
[4]
  outcome: inactive

## C=C(C)C(=O)OCCOC(=O)C(=C)C
[1]
  outcome: inactive
[2]
  outcome: inactive
[3]
  outcome: inactive
[5]
  outcome: inactive
[4]
  outcome: inactive

## CC(CCC(=O)O)(c1ccc(O)cc1)c1ccc(O)cc1
[1]
  outcome: inactive
[2]
  outcome: inactive
[3]
  outcome: inactive
[4]
  outcome: inactive

## C=CC(=O)OCCCCCCCC(C)C
[1]
  outcome: inactive
[2]
  outcome: inactive
[5]
  outcome: inactive
[4]
  outcome: inactive

## N#CC1(N)CCCCC1
[1]
  outcome: inactive
[2]
  outcome: inactive
[3]
  outcome: inactive
[5]
  outcome: inactive
[4]
  outcome: inactive

## COC(=O)[C@H](Cc1ccccc1)NC(=O)[C@@H](N)CC(=O)O (H-Asp-Phe-OMe)
[1]
  outcome: inactive
[2]
  outcome: inactive
[3]
  outcome: inactive
[4]
  outcome: inactive

## CN(C)Cc1cc(CN(C)C)c(O)c(CN(C)C)c1
[1]
  outcome: inactive
[2]
  outcome: inactive
[3]
  outcome: inactive
[4]
  outcome: inactive

## Clc1cc(Cl)c(Cl)c(Cl)c1Cl
[1]
  outcome: inactive
[2]
  outcome: inactive
[5]
  outcome: inactive
[4]
  outcome: inactive

## O=C(OCc1ccccc1)c1ccc(O)cc1
[1]
  outcome: inactive
[2]
  outcome: inactive
[3]
  outcome: inactive
[4]
  outcome: inactive

## CCc1cccc(C)c1N
[1]
  outcome: inactive
[2]
  outcome: inactive
[3]
  outcome: inactive
[5]
  outcome: inactive
[4]
  outcome: inactive

## O=C(Cl)c1ccc(C(=O)Cl)cc1
[1]
  outcome: inactive
[2]
  outcome: inactive
[3]
  outcome: inactive
[4]
  outcome: inactive

## CCCCCCO
[1]
  outcome: inactive
[2]
  outcome: inactive
[5]
  outcome: inactive

## O=S(=O)(O)c1ccc(N=Nc2c(O)ccc3ccccc23)cc1
[1]
  outcome: inactive
[2]
  AC50: 44 µM (active)
[3]
  outcome: inactive
[5]
  outcome: inactive
[4]
  outcome: inactive

## CCC[Si](OC)(OC)OC
[1]
  outcome: inactive
[2]
  outcome: inactive
[3]
  outcome: inactive
[4]
  outcome: inactive

## CC(C)c1ccc(O)c(C(C)C)c1
[1]
  outcome: inactive
[2]
  AC50: 44.7 µM (active)
[3]
  outcome: inactive
[4]
  AC50: 81 µM (active)

## C=C(C)C(=O)OCC(O)COc1ccc(C(C)(C)c2ccc(OCC(O)COC(=O)C(=C)C)cc2)cc1 (centres undefined)
[1]
  AC50: 86.7 µM (active)
[2]
  AC50: 46.1 µM (active)
[3]
  outcome: inactive
[4]
  outcome: inactive

## NC(=O)Nc1ccccc1
[1]
  outcome: inactive
[2]
  outcome: inactive
[3]
  outcome: inactive
[4]
  outcome: inactive

## C[Si](C)(C)N[Si](C)(C)C
[1]
  outcome: inactive
[2]
  outcome: inactive
[3]
  outcome: inactive
[5]
  outcome: inactive
[4]
  outcome: inactive

## COc1ccc(C(=O)/C(Br)=C\C(=O)O)cc1
[1]
  AC50: 14.4 µM (active) and 25.8 µM (active)
[2]
  AC50: 76.7 µM (active) and 44.5 µM (active)
[3]
  AC50: 21 µM (active) and 21.6 µM (active)
[4]
  AC50: 60 µM (active) and 27.2 µM (active)

## O=C(O)c1ccc2c(c1)C(=O)OC2=O
[1]
  outcome: inactive
[2]
  outcome: inactive
[5]
  outcome: inactive
[4]
  outcome: inactive

## CC(C)=CCl
[1]
  outcome: inactive
[2]
  outcome: inactive
[5]
  outcome: inactive
[4]
  outcome: inactive

## CC(CC=O)CC(C)(C)C (centres undefined)
[1]
  outcome: inactive
[2]
  outcome: inactive
[4]
  outcome: inactive

## CCCC(C)C(=O)OCC (centres undefined)
[1]
  outcome: inactive
[2]
  outcome: inactive
[4]
  outcome: inactive

## CCCCNS(=O)(=O)c1ccccc1
[1]
  outcome: inactive
[2]
  outcome: inactive
[3]
  outcome: inactive
[4]
  outcome: inactive

## CCCCNC(=S)NCCCC
[1]
  outcome: inactive
[2]
  outcome: inactive
[4]
  outcome: inactive

## CC(C)OC(=O)c1ccccc1
[1]
  outcome: inactive
[3]
  outcome: inactive
[4]
  outcome: inactive

## CCOC(=O)/C=C\C(=O)OCC
[1]
  outcome: inactive
[3]
  outcome: inactive
[4]
  outcome: inactive

## CCCC1CCCC(=O)O1 (centres undefined)
[1]
  outcome: inactive
[3]
  outcome: inactive
[4]
  outcome: inactive

## CC(C)=CCCC(C)=CC#N
[1]
  outcome: inactive
[3]
  outcome: inactive
[4]
  outcome: inactive

## CCN1CCCC1=O
[1]
  outcome: inactive
[3]
  outcome: inactive
[5]
  outcome: inactive
[4]
  outcome: inactive

## Nc1ncnc2nc[nH]c12
[1]
  outcome: inactive
[3]
  outcome: inactive
[4]
  outcome: inactive

## O=S(=O)(O)c1ccc(Nc2nc(Nc3ccc(C=Cc4ccc(Nc5nc(Nc6ccc(S(=O)(=O)O)cc6)nc(N(CCO)CCO)n5)cc4S(=O)(=O)O)c(S(=O)(=O)O)c3)nc(N(CCO)CCO)n2)cc1
[1]
  AC50: 41.3 µM (active)
[3]
  AC50: 42.6 µM (active)
[4]
  AC50: 37.1 µM (active)

## C=Cc1ccc(OC(C)=O)cc1
[1]
  outcome: inactive
[3]
  outcome: inactive
[5]
  outcome: inactive
